Among the data in PubChem BioAssay (NCI) are growth values, retold here.

Test systems include HCT-15 colon; HT29 colon; SNB-75 CNS; SNB-19 CNS; U251 CNS; PC-3 prostate; SK-MEL-5 melanoma; UACC-62 melanoma; LOX IMVI melanoma; SK-MEL-28 melanoma; SK-MEL-2 melanoma; SN12C renal; UO-31 renal; TK-10 renal; CAKI-1 renal; A498 renal; CCRF-CEM leukemia; MOLT-4 leukemia; EKVX NSCLC; ACHN renal.
Assay in all cases: NCI-60 one-dose screen, 48 h (100 = growth as untreated, 0 = no growth, -100 = all killed)
Conditions in all cases: 10 µM unless noted

Where “and” joins values, the source holds several entries; their conditions need not be identical. Identical values can stand only once. Compounds without any hit were thinned out: in the full panel of roughly 83,000, 20% have a hit.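 Results are percent growth after 48 hours of single-concentration exposure. 100 means growth as in untreated cells, lower positive values show inhibition; negative values down to -100 show cell death.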 A structure can be active in one record and inactive in another. Calls of active or inactive are those of the source. How the source made its calls: active means growth percent below 10; inactive means the rest.

For `O=C(O)C1C2C=CC(C2)C1C(=O)O` (stereo not given), the growth is 106% (inactive) and 101% (inactive) with HCT-15 colon; 94.3% (inactive) and 14.4% (inactive) and 104% (inactive) in the experiment with HT29 colon; 102% (inactive) and 61.9% (inactive) and 89% (inactive) in the experiment on SNB-75 CNS; 99.2% (inactive) and 51.6% (inactive) and 113% (inactive) with SNB-19 CNS; 105% (inactive) and 19.7% (inactive) and 98.8% (inactive) in the experiment with U251 CNS; 93.6% (inactive) and 17.4% (inactive) and 98.1% (inactive) in the experiment on PC-3 prostate. Also, the growth in the experiment with SK-MEL-5 melanoma was 103% (inactive) and 23.6% (inactive) and 98.5% (inactive); in the experiment with UACC-62 melanoma it was 89.8% (inactive) and 26.8% (inactive) and 104% (inactive); in the experiment on LOX IMVI melanoma, 109% (inactive) and 16.9% (inactive) and 104% (inactive); with SK-MEL-28 melanoma it was 105% (inactive) and 49.8% (inactive) and 109% (inactive); in the experiment on SK-MEL-2 melanoma it was 150% (inactive) and 57.5% (inactive) and 111% (inactive); with SN12C renal, 84.7% (inactive) and 24% (inactive) and 102% (inactive). In addition, the growth in the experiment on UO-31 renal was 87.9% (inactive) and 96.5% (inactive) and 94.4% (inactive); in the experiment with TK-10 renal, 91.1% (inactive) and 32.5% (inactive) and 106% (inactive); with CAKI-1 renal, 98.2% (inactive) and 7.77% (active) and 98.7% (inactive); with A498 renal it was 96.8% (inactive) and 64.8% (inactive) and 99.2% (inactive); in the experiment with CCRF-CEM leukemia, 95.4% (inactive) and 25.3% (inactive) and 99.6% (inactive); in the experiment with MOLT-4 leukemia, 106% (inactive) and 27.8% (inactive) and 101% (inactive).

Turning to `S=C1SCN(Cc2ccccc2)CN1Cc1ccccc1`, the growth was 39.8% (inactive) with HCT-15 colon; 65.4% (inactive) in the experiment with HT29 colon; 76.1% (inactive) in the experiment with SNB-75 CNS; 96.4% (inactive) in the experiment on SNB-19 CNS; 80.2% (inactive) with U251 CNS; 46.6% (inactive) in the experiment on PC-3 prostate. The growth is 87.1% (inactive) with SK-MEL-5 melanoma; 82.5% (inactive) in the experiment with UACC-62 melanoma; 69.3% (inactive) in the experiment on LOX IMVI melanoma; 103% (inactive) in the experiment with SK-MEL-28 melanoma; 85% (inactive) in the experiment on SK-MEL-2 melanoma; 98.5% (inactive) with EKVX NSCLC. Moreover, the growth with SN12C renal was 90.5% (inactive); in the experiment with TK-10 renal, 75.2% (inactive); in the experiment on ACHN renal, 84.5% (inactive); in the experiment on CAKI-1 renal, 76.1% (inactive); with A498 renal, 74.4% (inactive); in the experiment with CCRF-CEM leukemia it was 40.4% (inactive). Further, the growth in the experiment with MOLT-4 leukemia was 70.6% (inactive).

In the case of `COc1cc2nc(N3CCC[C@@H](NC(=O)C4COc5ccccc5O4)C3)nc(N)c2cc1OC` (stereo not given in full), the growth with HCT-15 colon is 101% (inactive) and 97.1% (inactive); in the experiment on HT29 colon it was 109% (inactive) and 97.7% (inactive); in the experiment with SNB-75 CNS, 83.3% (inactive) and 90.3% (inactive); in the experiment with SNB-19 CNS it was 107% (inactive) and 102% (inactive); in the experiment with U251 CNS, 93.3% (inactive) and 84.2% (inactive); with PC-3 prostate it was 92.9% (inactive) and 94.2% (inactive). The growth was 99.5% (inactive) and 96.7% (inactive) in the experiment with SK-MEL-5 melanoma; 103% (inactive) and 104% (inactive) in the experiment on UACC-62 melanoma; 100% (inactive) and 94.7% (inactive) with LOX IMVI melanoma; 102% (inactive) and 98.7% (inactive) in the experiment on SK-MEL-28 melanoma; 112% (inactive) and 107% (inactive) in the experiment on SK-MEL-2 melanoma; 104% (inactive) and 103% (inactive) in the experiment with SN12C renal. The growth is 98.6% (inactive) and 89.7% (inactive) in the experiment on TK-10 renal; 103% (inactive) and 96.4% (inactive) in the experiment with ACHN renal; 92% (inactive) and 89.6% (inactive) in the experiment with CAKI-1 renal; 99.4% (inactive) and 83.5% (inactive) in the experiment with A498 renal; 96.2% (inactive) and 103% (inactive) in the experiment with CCRF-CEM leukemia; 88% (inactive) and 94.3% (inactive) in the experiment with MOLT-4 leukemia.

With `CC1=CCC2CC1C2(C)C` (stereo not given), the growth in the experiment with HCT-15 colon is 99.5% (inactive) and 94% (inactive); in the experiment with HT29 colon, 114% (inactive) and 105% (inactive); with SNB-75 CNS, 102% (inactive) and 90.3% (inactive); in the experiment with SNB-19 CNS it was 95.8% (inactive) and 101% (inactive); in the experiment on U251 CNS it was 97.4% (inactive) and 92% (inactive); in the experiment with PC-3 prostate it was 101% (inactive) and 89.5% (inactive). Besides, the growth in the experiment on SK-MEL-5 melanoma was 102% (inactive) and 87.7% (inactive); with UACC-62 melanoma, 97% (inactive) and 93.6% (inactive); with LOX IMVI melanoma, 93.4% (inactive) and 88.6% (inactive); with SK-MEL-28 melanoma, 97.5% (inactive) and 102% (inactive); with SK-MEL-2 melanoma it was 88.2% (inactive) and 108% (inactive); in the experiment on EKVX NSCLC it was 91.7% (inactive) and 83.2% (inactive). In addition, the growth was 103% (inactive) and 94.4% (inactive) with SN12C renal; 113% (inactive) and 119% (inactive) in the experiment on TK-10 renal; 102% (inactive) and 96.1% (inactive) in the experiment with ACHN renal; 76.2% (inactive) and 82.8% (inactive) in the experiment with CAKI-1 renal; 103% (inactive) and 81% (inactive) with A498 renal; 121% (inactive) and 114% (inactive) in the experiment with CCRF-CEM leukemia. Further, the growth with MOLT-4 leukemia was 96.1% (inactive) and 96% (inactive).

On to `NC(=O)c1ccccc1OCC(O)CO` (stereo not given), for which the growth with HCT-15 colon is 98.1% (inactive); in the experiment with HT29 colon it was 105% (inactive); in the experiment with SNB-75 CNS, 84.5% (inactive); in the experiment on SNB-19 CNS, 102% (inactive); with U251 CNS, 99.5% (inactive); in the experiment with PC-3 prostate, 103% (inactive). The growth is 101% (inactive) with SK-MEL-5 melanoma; 98.5% (inactive) in the experiment with UACC-62 melanoma; 104% (inactive) in the experiment with LOX IMVI melanoma; 105% (inactive) in the experiment on SK-MEL-28 melanoma; 103% (inactive) with SK-MEL-2 melanoma; 101% (inactive) in the experiment with SN12C renal. For the same molecule, the growth was 99.7% (inactive) with UO-31 renal; 110% (inactive) with TK-10 renal; 103% (inactive) in the experiment on ACHN renal; 97.5% (inactive) in the experiment on CAKI-1 renal; 94.6% (inactive) with A498 renal; 93.6% (inactive) with CCRF-CEM leukemia. Also, the growth in the experiment with MOLT-4 leukemia was 108% (inactive).

Turning to `CCOC(=O)C(CNc1ccccc1)C(=O)OCC`, the growth was 106% (inactive) in the experiment on HCT-15 colon; 105% (inactive) in the experiment on HT29 colon; 77.9% (inactive) in the experiment with SNB-75 CNS; 91.2% (inactive) in the experiment with SNB-19 CNS; 93.5% (inactive) in the experiment on U251 CNS; 98.2% (inactive) in the experiment on PC-3 prostate. Also, the growth in the experiment with SK-MEL-5 melanoma is 100% (inactive); with UACC-62 melanoma, 103% (inactive); in the experiment with LOX IMVI melanoma, 101% (inactive); in the experiment on SK-MEL-28 melanoma, 103% (inactive); with SK-MEL-2 melanoma it was 109% (inactive); in the experiment on SN12C renal, 105% (inactive). For the same molecule, the growth was 84.7% (inactive) with UO-31 renal; 106% (inactive) with TK-10 renal; 94.9% (inactive) in the experiment on CAKI-1 renal; 98.5% (inactive) in the experiment with A498 renal; 98.5% (inactive) with MOLT-4 leukemia.

With `O=Nc1ccc(O)cc1`, the growth in the experiment with HCT-15 colon is 89.3% (inactive) and 92.3% (inactive); with HT29 colon, 97.4% (inactive) and 97.5% (inactive); in the experiment on SNB-75 CNS, 95.6% (inactive); in the experiment with SNB-19 CNS it was 106% (inactive) and 99.3% (inactive); in the experiment with U251 CNS it was 101% (inactive) and 94.2% (inactive); in the experiment on PC-3 prostate, 85.1% (inactive) and 90% (inactive). Also, the growth with SK-MEL-5 melanoma is 98% (inactive) and 109% (inactive); with UACC-62 melanoma, 90.2% (inactive) and 93.4% (inactive); in the experiment with LOX IMVI melanoma, 90.8% (inactive) and 82.3% (inactive); in the experiment with SK-MEL-28 melanoma it was 113% (inactive); in the experiment on SK-MEL-2 melanoma, 96.7% (inactive) and 109% (inactive); in the experiment on EKVX NSCLC it was 91.6% (inactive) and 105% (inactive). Also, the growth is 96.1% (inactive) and 97.3% (inactive) in the experiment with SN12C renal; 107% (inactive) and 105% (inactive) in the experiment on TK-10 renal; 81.3% (inactive) and 75% (inactive) in the experiment on ACHN renal; 122% (inactive) and 130% (inactive) in the experiment on A498 renal; 75.4% (inactive) and 56.1% (inactive) with CCRF-CEM leukemia; 82.5% (inactive) and 89.2% (inactive) with MOLT-4 leukemia.

Take `O=C(/C=C\c1ccnc2ccccc12)c1ccc([N+](=O)[O-])cc1`: the growth in the experiment on HCT-15 colon was 87.9% (inactive) and 69.7% (inactive); in the experiment with HT29 colon it was 70.3% (inactive) and 3.25% (active); in the experiment on SNB-75 CNS, 110% (inactive) and 86.5% (inactive); with SNB-19 CNS, 90% (inactive) and 86.4% (inactive); with U251 CNS, 95.3% (inactive) and 79.6% (inactive); in the experiment on PC-3 prostate it was 93.8% (inactive) and 74.7% (inactive). In addition, the growth in the experiment with SK-MEL-5 melanoma was 67.4% (inactive) and 53.8% (inactive); with UACC-62 melanoma it was 82.6% (inactive) and 70.7% (inactive); in the experiment with LOX IMVI melanoma, 52.1% (inactive) and 9.87% (active); with SK-MEL-28 melanoma, 104% (inactive) and 92.1% (inactive); in the experiment on SK-MEL-2 melanoma, 83.4% (inactive) and 93.8% (inactive); in the experiment on SN12C renal it was 96.9% (inactive) and 86.2% (inactive). In addition, the growth in the experiment on UO-31 renal is 61.6% (inactive) and 49.7% (inactive); with TK-10 renal, 81.3% (inactive) and 86.9% (inactive); in the experiment on ACHN renal, 75.2% (inactive) and 70.6% (inactive); with CAKI-1 renal, 89.8% (inactive) and 70.3% (inactive); in the experiment with A498 renal it was 109% (inactive) and 55.2% (inactive); in the experiment on CCRF-CEM leukemia it was 67.9% (inactive) and 28.6% (inactive). For the same molecule, the growth with MOLT-4 leukemia is 63.1% (inactive) and 49.3% (inactive).

Turning to `OC1CCC(Oc2cccc3cnc(Nc4ccc5nc[nH]c5c4)nc23)CC1` (stereo not given), the growth in the experiment with HCT-15 colon is 5.3% (active) and 81% (inactive); in the experiment with HT29 colon it was 2.98% (active) and 46% (inactive); with SNB-75 CNS, -22.7% (active) and 37.5% (inactive); with SNB-19 CNS, 9.42% (active) and 41.1% (inactive); in the experiment on U251 CNS, 3.2% (active) and 27.7% (inactive); in the experiment on PC-3 prostate, 3.19% (active) and 35.5% (inactive). Also, the growth is -6.41% (active) and 47.6% (inactive) with SK-MEL-5 melanoma; -4.06% (active) and 46.2% (inactive) with UACC-62 melanoma; 6.32% (active) and 39.2% (inactive) in the experiment on LOX IMVI melanoma; 5.62% (active) and 66.4% (inactive) with SK-MEL-28 melanoma; -33.7% (active) and 84.8% (inactive) in the experiment with SK-MEL-2 melanoma; 10.2% (inactive) and 38.4% (inactive) in the experiment on SN12C renal. For the same molecule, the growth in the experiment on UO-31 renal is 8.29% (active) and 49.1% (inactive); in the experiment with TK-10 renal it was 6.96% (active) and 46.2% (inactive); in the experiment with ACHN renal, 12.8% (inactive) and 41.9% (inactive); in the experiment with CAKI-1 renal, 13.5% (inactive) and 62.8% (inactive); with A498 renal, -32.6% (active) and 43.1% (inactive); with CCRF-CEM leukemia, -14.6% (active) and 15.4% (inactive).
